From PubChem
Shown are actives, neighbours in structure and some others; about 0.86% of the full set was active somewhere.
FEN1 inh: qHTS Assay for the Inhibitors of Human Flap endonuclease 1 (FEN1). actives 0.35% (n = 390,000). Potency, µM (top dose mostly 114 µM), actives largely listed as inhibitors. Recombinant FEN1 flap cleavage, fluorescence, 15 min; note: nearly all actives have a fitted effect of over 65% in size
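In this screen, 50 nM flap DNA substrate was added to 10 nM FEN1 pretreated with compound for 15 min at room temperature; cleavage was followed with reads at 0 and 15 min, and Hill fitting gave concentration–response parameters.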
BLM helicase inh: qHTS Assay for Inhibitors of Bloom's syndrome helicase (BLM); RecQ-like DNA helicase BLM (Homo sapiens), P54132; recombinant BLM DNA unwinding, fluorescence dequenching; Potency, µM (highest dose often 56.1 µM), actives largely listed as inhibitors; actives 0.2% (n = 350,000); note: nearly all actives have a fitted effect of over 35% in size
APE1 inh: qHTS Assay for Inhibitors of the Human Apurinic/apyrimidinic Endonuclease 1 (APE1); AID 2517, 2012; recombinant APE1, TAMRA/BHQ-2 abasic DNA cleavage fluorescence; Potency, µM (top dose mostly 65.8 µM), actives largely listed as inhibitors; actives 0.35% (n = 350,000); note: nearly all actives have a fitted effect of over 55% in size
Target sequence (P27695 whole entry, looked up): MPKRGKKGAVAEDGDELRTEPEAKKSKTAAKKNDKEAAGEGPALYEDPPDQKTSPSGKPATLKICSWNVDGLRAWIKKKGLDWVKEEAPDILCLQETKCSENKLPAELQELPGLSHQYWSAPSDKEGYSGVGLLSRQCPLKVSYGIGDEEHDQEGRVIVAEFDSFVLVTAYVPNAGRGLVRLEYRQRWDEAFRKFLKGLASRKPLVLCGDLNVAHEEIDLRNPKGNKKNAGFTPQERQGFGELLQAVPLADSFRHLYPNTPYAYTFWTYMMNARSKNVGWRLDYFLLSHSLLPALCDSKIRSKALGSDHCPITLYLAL
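Kinetic fluorescence read (525 ex/598 em nm, three reads 60 s apart) of AP-site incision; signal = third minus first read. Enzyme 0.75 nM, dual-labelled THF duplex 50 nM, compound preincubation 15 min RT.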
Tb PGK inh: qHTS Assay to Find Inhibitors of Phosphoglycerate Kinase; PGK/GAPDH coupled, Kinase-Glo luminescence, 60 min; Potency, µM (series often up to 57.5 µM), usual class: inhibitors; actives 0.043% (n = 380,000); AID 602233, 2012; note: nearly all actives have a fitted effect of over 60% in size
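Luminescent ATP detection (Kinase-Glo Plus) follows a 60-minute room-temperature incubation, with wells lacking PGK as controls. Buffer: 100 mM TEA (pH 7.6), 5 mM MgCl2, 0.01% Tween-20. Coupling enzyme GAPDH (100 nM final) supplies unstable 1,3-BPG in-well.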
GLS inh: qHTS for Inhibitors of Glutaminase (GLS). Glutaminase kidney isoform, mitochondrial (Homo sapiens), O94925. GLS enzymatic activity, qHTS titration. Potency, µM (series often up to 45.5 µM), actives largely listed as inhibitors. actives 0.21% (n = 410,000)
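Human kidney-isoform GLS in 45 mM KH2PO4 pH 8.2, 0.02% Tween-20, with compound, started with 1mM L-Glutamine (added stock). Glutamate oxidase/HRP/Amplex red coupled fluorescence read at start and after 30 min at RT.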
RECQ1 helicase: qHTS Assay for Inhibitors of RecQ-Like Dna Helicase 1 (RECQ1). Potency, µM (top dose mostly 57.3 µM), hits mostly inhibitors. actives 0.54% (n = 240,000). AID 2549, 2010. RECQ1 DNA unwinding, red fluorescence kinetic read. ATP-dependent DNA helicase Q1 (Homo sapiens), P46063; note: nearly all actives have a fitted effect of over 30% in size
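RECQ1T1 50 nM; forked duplex (20 bp + 30-nt ss tails) 200 nM, ATP 2 mM final; pH 8.0, 2 mM MgCl2, 2.5 ug/ml poly(dI-dC); 15 min compound preincubation; discontinuous kinetic read over 2 h at RT.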
Hits are given with their value; [ ] = another dose, or the depositor's remark. Calls come from the whole dose curve; as a rule, active = well fitted curve in the direction sought with a large enough effect; inconclusive = small, poorly fitted or top-dose-only effect, or another doubt; inactive = no such curve, though single readings can be large; an effect the other way counts as inactive or inconclusive.

`COc1ccc2c(c1)c(C(=O)N/N=C/c1ccc(O)c(O)c1)c(C)n2C` gave FEN1 inh inactive, BLM helicase inh inactive, APE1 inh inactive, Tb PGK inh inactive, GLS inh 7.1µM and RECQ1 helicase inactive.
For CC(=O)[C@@]1(O)CC[C@H]2[C@@H]3C=C(Cl)C4=CC(=O)[C@@H]5C[C@@H]5[C@]4(C)[C@H]3CC[C@@]21C the results were APE1 inh inactive.
For COc1ccc(COC(=O)C2=C(C)NC(=O)NC2c2ccc(O)c(OC)c2)cc1 (stereo unspecified) the results were FEN1 inh inactive, BLM helicase inh inactive, APE1 inh inactive, Tb PGK inh inactive, GLS inh inactive and RECQ1 helicase inactive.
For C=C1C=C(C)n2ncc(C(=O)N(CCc3ccccc3)Cc3ccccc3)c2N1 the results were FEN1 inh inactive.
Screening CCOC(=O)[C@H](CCc1ccccc1)N[C@@H](C)C(=O)N(CC(=O)O)C1Cc2ccccc2C1 returned GLS inh inactive.
Screening Cc1cc(C=O)c(C)n1-c1cc(C(=O)O)cc(C(=O)O)c1 returned FEN1 inh inconclusive, BLM helicase inh inactive, APE1 inh inactive, Tb PGK inh 10µM, GLS inh 17.8µM and RECQ1 helicase inactive.
Screening COc1cc(CN2CCN(S(=O)(=O)c3ccc(NC(C)=O)cc3)CC2)cc(OC)c1O returned FEN1 inh inactive, BLM helicase inh inactive, APE1 inh inactive, Tb PGK inh inactive, GLS inh 13µM and RECQ1 helicase inactive.
Screening O=C(COC(=O)c1ccccc1)Nc1ccc2[nH]c(=O)[nH]c2c1 returned FEN1 inh inactive, APE1 inh inactive, Tb PGK inh inactive and GLS inh inactive.
CCOC(=O)CCCC(=O)N1CCN(/[N+]([O-])=N/Oc2ccc([N+](=O)[O-])cc2[N+](=O)[O-])CC1 was read as FEN1 inh inactive.
Screening CC(C)C1Cc2c(sc3ncnc(NN)c23)CO1 (stereo unspecified) returned FEN1 inh inactive, BLM helicase inh inactive, APE1 inh inactive, Tb PGK inh inactive and GLS inh 11µM.
O=C(CSc1nnc(-c2ccc(O)cc2)o1)N1CCOCC1 was read as FEN1 inh inactive, BLM helicase inh inactive, APE1 inh inactive, Tb PGK inh inactive, GLS inh 8.9µM and RECQ1 helicase inactive.
`CN(c1cccc(NC(=O)CN(c2ccc(Cl)c(Cl)c2)S(=O)(=O)c2ccccc2)c1)S(C)(=O)=O` gave FEN1 inh inactive, BLM helicase inh inactive, APE1 inh inactive, Tb PGK inh inactive, GLS inh inactive and RECQ1 helicase inactive.
O=c1sc2ccccc2c(=O)n1Cc1ccccc1F was read as FEN1 inh inactive, BLM helicase inh inactive, APE1 inh inactive, Tb PGK inh inactive, GLS inh 12.6µM and RECQ1 helicase inactive.
`Cc1ccc(/C=C/C(=O)NC2CCCCCCC2)o1` gave FEN1 inh inactive, BLM helicase inh inactive, APE1 inh inactive, Tb PGK inh inactive, GLS inh 10µM and RECQ1 helicase inactive.
`CCOC(=O)c1ccc(N=c2ssnc2Cl)cc1` gave FEN1 inh inconclusive, BLM helicase inh inactive, APE1 inh inactive, Tb PGK inh inactive, GLS inh 12.6µM and RECQ1 helicase inactive.
Screening CCOC(=O)Cc1csc(SCC(=O)Nc2nccs2)n1 returned FEN1 inh inactive, APE1 inh inactive, Tb PGK inh inactive and GLS inh inactive.
S=c1nc[nH]c2n[nH]nc12 was read as FEN1 inh inactive.
COc1ccc2c(c1)cc(C(O)c1ccccn1)n2S(=O)(=O)c1ccccc1 (stereo unspecified) was read as FEN1 inh inactive, BLM helicase inh inactive, APE1 inh inconclusive, Tb PGK inh inactive, GLS inh inactive and RECQ1 helicase inactive.
`Cc1cccc(/C=C(\C(=O)O)c2ccc(S(=O)(=O)N3CCCC3)s2)c1` gave FEN1 inh inactive, APE1 inh 11.9µM, Tb PGK inh inactive and GLS inh inactive.
`O=C(/C=C/c1ccc(Br)o1)OCc1nc2ccsc2c(=O)[nH]1` gave FEN1 inh 79.4µM, APE1 inh inconclusive, Tb PGK inh inconclusive and GLS inh inconclusive.
`Cc1ccc(OCCn2cc(/C=N/NC(=O)c3ccncc3)c3ccccc32)cc1` gave FEN1 inh inactive, BLM helicase inh inactive, APE1 inh inactive, Tb PGK inh inactive, GLS inh inactive and RECQ1 helicase 25.1µM.
For COc1ccccc1Nc1ccc(N)cc1 the results were FEN1 inh inactive, BLM helicase inh inactive, APE1 inh inactive, Tb PGK inh inactive, GLS inh 11.2µM and RECQ1 helicase inactive.
For O=[N+]([O-])c1cc(/C=N/n2c(-c3cccnc3)n[nH]c2=S)ccc1Cl the results were FEN1 inh 56µM, BLM helicase inh inactive, APE1 inh inactive, Tb PGK inh inactive, GLS inh inactive and RECQ1 helicase inactive.
`CCn1cc(C(=O)OC(C)C(=O)Nc2c(C)n(C)n(-c3ccccc3)c2=O)c(=O)c2ccc(C)nc21` (stereo unspecified) gave FEN1 inh inactive, BLM helicase inh inactive, APE1 inh inactive, Tb PGK inh inactive, GLS inh inactive and RECQ1 helicase inactive.
CCOc1cc(C=O)cc(N=Nc2cccc([N+](=O)[O-])c2)c1O was read as FEN1 inh inactive, BLM helicase inh inactive, APE1 inh inactive, Tb PGK inh inactive and GLS inh inactive.
For CCCOc1ccc(-c2cccc(NS(=O)(=O)c3cccs3)c2)nn1 the results were FEN1 inh inactive, BLM helicase inh inactive, Tb PGK inh inactive and GLS inh inactive.
Screening O=C1S/C(=C/c2ccc(N3CCOCC3)o2)C(=O)N1Cc1ccc(F)cc1 returned FEN1 inh inactive, BLM helicase inh inactive, APE1 inh inactive, Tb PGK inh inactive, GLS inh inactive and RECQ1 helicase inactive.
Screening Nc1cc2c3c(cccc3c1)C(=O)N(CCN1CCCC1)C2=O returned FEN1 inh 25.1µM, BLM helicase inh inactive, APE1 inh inconclusive, Tb PGK inh inactive, GLS inh inactive and RECQ1 helicase inconclusive.
Screening O=C(Nc1ccccc1)Nc1ccc2ocnc2c1 returned FEN1 inh inactive, BLM helicase inh inactive, APE1 inh inactive, Tb PGK inh inactive, GLS inh 20µM and RECQ1 helicase inactive.
`CCCC[n+]1c(/C=C/c2ccc(N(C)C)cc2)sc2ccccc21` gave FEN1 inh 50µM.
